Sampled rows, rich in hits. Any-hit rate of the full collection: about 6%.
D1 antag – blocks dopamine activation of the human D1 receptor. AID 504652. activity change, negative = inhibition, % at 10 µM. HEK293 TREx D1 cells, calcium flux, dopamine EC80; stronger effect = lower value. P21728. 360,000 compounds, 3.2% hits; in the data active means activity change below about -30%; further: on the % scale 0 is the no-effect control and ±100 the full control effect
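Compound effects on dopamine-evoked calcium signalling were measured in tetracycline-induced HEK293 Trex D1 cells. Dopamine at EC80 followed a 180 s compound pre-read, and fluorescence was tracked kinetically for 180 s more.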
D1 ag – activates the human D1 dopamine receptor | activation, % at 2 µM | AID 504660 | HEK293 T-REx D1 cells, calcium flux, agonist mode | 360,000 compounds, 1% hits | P21728; in the data active means activation above about 30%; further: 0% is about no effect
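Inducible HEK293 T-REx D1 cells, force-coupled to calcium signalling, were plated at 4000 cells/well with tetracycline and held overnight at 30 C. After no-wash calcium dye loading, compound-evoked calcium rise over 180 s flagged agonists.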
D1 PAM – potentiators of human D1 dopamine receptor; P21728; HEK293 TREx D1 cells, calcium flux, dopamine EC20 potentiation; potentiation, % at 10 µM; 360,000 compounds, 0.036% hits; AID 504651; in the data active means potentiation above about 30%; further: 0% is about no effect
DRD3 antagonist – D3 dopamine receptor (human) antagonism; D3R cells, DiscoveRx beta-arrestin luminescence, antagonist mode; stronger effect = lower value; P35462; 360,000 compounds, 2.5% hits; max response, negative = inhibition, %; in the data active means max response below about -50%; inconclusive means no clear call, values can overlap the other calls; further: on the % scale 0 is the no-effect control and ±100 the full control effect
Target sequence (P35462 whole entry, looked up): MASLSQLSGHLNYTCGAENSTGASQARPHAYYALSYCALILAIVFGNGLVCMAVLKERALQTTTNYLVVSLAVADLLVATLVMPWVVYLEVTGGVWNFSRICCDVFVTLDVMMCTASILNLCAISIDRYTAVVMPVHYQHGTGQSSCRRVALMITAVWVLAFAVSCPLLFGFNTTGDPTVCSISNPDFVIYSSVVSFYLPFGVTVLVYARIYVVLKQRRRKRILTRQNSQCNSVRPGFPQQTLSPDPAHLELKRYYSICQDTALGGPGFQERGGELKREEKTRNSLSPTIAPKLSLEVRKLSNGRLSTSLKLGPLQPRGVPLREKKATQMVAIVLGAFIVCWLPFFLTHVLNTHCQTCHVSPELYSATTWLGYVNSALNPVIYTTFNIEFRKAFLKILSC
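Cells expressing the human receptor were seeded at 1500 cells/well, incubated overnight at 37 degrees C in 5% CO2, then exposed to library compounds with dopamine controls for 90 minutes at 37 degrees C before luminescent detection.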
D3 ag – D3 dopamine receptor (human) agonism; D3R DiscoveRx beta-arrestin cells, luminescence, 90 min; max activation, %; 410,000 compounds, 0.58% hits; in the data active means max activation above about 30%; further: 0% is about no effect
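Cells at 1500/well, incubated overnight, then treated with pinned compounds (dopamine as control) for 90 min at 37 degrees C. DiscoveRx reagent added for 30 - 60 minutes at room temperature; luminescence read.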
* = called active by the depositor; u = inconclusive; x = no result shown; ! = repeats disagree.

SMILES	D1 antag	D1 ag	D1 PAM	DRD3 antagonist	D3 ag
COc1ccc(C2=NN(C(=S)Nc3ccccc3)C(c3ccccc3)C2)cc1 (centres undefined)	-8	3	-2	-20	-7
Cc1ccc(CNC(=O)/C(C#N)=C/c2ccc(C)s2)cc1	-25	5	-10	2	-1
N#CC1=C(N)Oc2cc(O)ccc2C1c1cccnc1 (centres undefined)	-3	2	-7	2	-1
COc1ccccc1Oc1ccc2c(c1)C(=O)N(c1cccc3ncccc13)C2=O	-35*	15	-6	3	1
N#C/C(=C\c1ccc(O)cc1)c1nc2ccccc2o1	-18	21	-3	-13	-5
COc1ccc(-c2noc(CNC(=O)COc3cccc(C)c3C)n2)cc1	11	15	-2	x	-8
Cc1ncc(CN2CCCC(C(=O)Nc3ccc(-c4cccc(F)c4)cc3)C2)cn1 (centres undefined)	-33*	29	-2	0	3
CC1(C)CC(NC(=O)c2sc3cc(Cl)ccc3c2Cl)CC(C)(C)N1	-37*	8	-10	-13	3
Cc1ccccc1CC1(CO)CCCN(Cc2c(C)nn(C)c2Cl)C1 (centres undefined)	-33*	17	-5	-13	-6
CC(=O)N1CCc2c(sc(NC(=O)Cc3ccccc3)c2C(N)=O)C1	3	-1	4	0	-10
CCCn1c(=O)n(CC(=O)NCC2CCCO2)c(=O)c2c3c(sc21)COC(C)(C)C3 (centres undefined)	-9	1	0	0	-11
COc1cc(Cl)c(S(=O)(=O)NCCc2c(C)[nH]c3c(C)cccc23)cc1Cl	28	0	-5	x	-13
COc1ccc2cc(C(=O)/C=C/c3cc(OC)c(O)c(OC)c3)ccc2c1	-13	25	-5	-29	5
O=C1C(Cl)=C(Nc2ccc(O)cc2)C(=O)c2ccccc21	-68*	11	-4	u	-4
Cc1cc(C(C#N)c2ccc(Cl)cc2)c(Cl)cc1NC(=O)c1cc(I)cc(I)c1O (centres undefined)	-33*	13	-7	14	14
CCOc1ccccc1NC(=O)Cn1ncc2c([nH]c3ccccc32)c1=O	-30*	3	-4	x	-9
Cc1ccc(NC(=O)CCC(=O)N2Cc3ccccc3Oc3ncccc32)cc1F	-11	4	-2	x	1
O=c1oc2c(CN3CCCCCC3)c(O)ccc2cc1-c1nc2ccccc2[nH]1	-6	241*	3	x	x
COc1cccc(-c2nc3c(C#N)c[nH]n3c2NC2CCCC2)c1OC	-52*	6	-3	x	8
Cc1ccc(-c2nn(-c3ccccc3)cc2/C=N/n2c(-c3cccs3)n[nH]c2=S)cc1	10	1	7	3	7
CC(S)C(=O)NCC(=O)O (centres undefined)	x	x	x	x	-6
CCCN(CCC)CCNC(=O)C1CCN(c2nc3ccc(CC)cc3s2)CC1	-30*	90*	6	x	15
Cc1ccc(N=Cc2cc(Br)cc(Cl)c2O)cc1	-4	5	7	-65*	-28
COc1cc(C(=O)Nc2ccc(S(=O)(=O)N3CCOCC3)cc2)c([N+](=O)[O-])cc1OC	17	2	5	-11	40*
O=C(O)c1nnn(-c2ccc([N+](=O)[O-])cc2)c1-c1ccccc1	-42*	0	-4	-1	3
SMILES	D1 antag	D1 ag	D1 PAM	DRD3 antagonist	D3 ag
O=C(CSc1nc(-c2ccccc2)c(-c2ccccc2)o1)N1CCCCC1	x	x	x	19	1
CCN(CC)CCn1c(=N)n(CCOc2ccccc2Cl)c2ccccc21	-7	53*	-2	x	-6
Cc1nn(CCC(=O)Nc2ccc(Cl)cc2)c(C)c1S(=O)(=O)N1CCCCC1	3	3	1	x	-10
CCOc1ccc(Nc2cc(C)nc(-n3nc(C)cc3C)n2)cc1	-33*	1	-5	-52*	1
CCOC(=O)C1CCCN(c2nc3c(S(=O)(=O)c4ccc(C)c(C)c4)nnn3c3ccc(Cl)cc23)C1 (centres undefined)	-13	1	-3	x	2
Cn1c(-c2ccccc2)cnc1N	10	1	-1	-117*	-3
CCOc1ccc(NC(C)c2cc(Cl)ccc2O)cc1 (centres undefined)	-4	1	-8	-52*	-8
CCN(Cc1ccccc1)C(=O)c1cccc(S(=O)(=O)N2CCN(c3ccccc3)CC2)c1	22	5	-1	3	-12
Cc1ccc(S(=O)(=O)N2CCCC(c3nc4c(nnn4Cc4ccc(OC(F)(F)F)cc4)c(=O)[nH]3)C2)cc1 (centres undefined)	1	1	1	x	-7
N#Cc1ccccc1CN1C(=O)NC2(CCCCCC2)C1=O	8	0	6	13	-1
N/C(=N\OC(=O)c1ccc(Cl)c([N+](=O)[O-])c1)c1ccccc1	-21	6	-4	-65*	2
Cc1ccc(/C=N/N2C(=S)SC(C)(C)C2N(O)C(=O)Nc2ccc([N+](=O)[O-])cc2)cc1 (centres undefined)	7	2	-4	-58*	-7
CC(NCC(O)c1ccc([N+](=O)[O-])cc1)C12CC3CC(CC(C3)C1)C2 (centres undefined)	-4	49*	-7	-8	-17
Cc1cccc(-n2ncc3c(NC4CCCC4)ncnc32)c1	-34*	-4	-1	x	-15
O=C(O)c1ccc2c(c1)C(=O)N(C(Cc1ccc(O)cc1)C(=O)O)C2=O (centres undefined)	-17	1	0	-70*	-2
O=C(O)Cc1ccc(NC(=O)c2ccc3c(c2)C(=O)N(CC2CCCO2)C3=O)cc1 (centres undefined)	-39*	2	-12	-21	-11
CC1CCCN(C/C=C/c2ccccc2[N+](=O)[O-])C1 (centres undefined)	1	1	-7	-91*	-50
CCN(CC)S(=O)(=O)c1cc(C(=O)Nc2cccnc2)ccc1Cl	x	1	-1	15	12
Cc1ccc(S(=O)(=O)N2CCN(C(=O)CCCOc3cccc(C)c3)CC2)cc1	-39*	1	0	-4	-5
COc1ccc(N=Cc2[nH]c3ccccc3c2O)cc1	-25	3	-3	5	5
CCCCCCSc1cccc(-c2nc3ccc(C)cn3c2NCc2ccccc2)c1	9	-1	-3	108	14
CCOC(=O)c1c(-c2ccccc2)oc2ccc(NS(=O)(=O)c3ccc(C)cc3)cc12	-8	4	0	x	-6
COc1ccc(C2CC(=O)c3cc(-c4nc(-c5ccc(Cl)cc5)c(C)s4)c(=O)[nH]c3C2)cc1 (centres undefined)	14	2	2	x	1
Cc1ccc(Cl)c(OCCCCN2CCC(C)CC2)c1	x	x	x	4	-8
O=C1C(=C(c2ccccc2)N2CCOCC2)Cc2ccccc21	x	x	x	-125*	-20
